Here are results for 27 molecules from PubChem BioAssay (NCI).

SMILES strings stand for the structures. “And” between values parts separate entries of the source, which are not always exact repeats. Equal values may be shown once. This is part of a sample that, as a whole, favours compounds with a hit. Of some 83,000 tested, about 20% had one in any assay.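 The endpoint reported here, percent growth, reads 100 for growth as untreated, 0 for no net growth and -100 for all cells dead.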 The source made the active and inactive calls. How the source made its calls: active means growth percent below 10; inactive means the rest.

This experiment deals with MDA-MB-468 breast. In words: NCI-60 one-dose screen, 48 h (100 = growth as untreated, 0 = no growth, -100 = all killed). The note with it: 10 µM unless noted.
Take `CC(=O)Nc1nc(C)c(C(=O)N/N=C/N2CCCCC2)s1`: the growth is 101% (inactive).

Consider `CCOC(=O)C1=NN(c2ccccc2)C2=NC(=O)/C(=C\c3cn(-c4ccccc4)nc3-c3cc4ccccc4o3)C(=O)N12`, for which the growth is 111% (inactive).

For `O=C(COc1ccccc1)N1N=C(c2ccc(Cl)cc2)CC1c1c[nH]c2ccccc12` (configuration not stated), the growth was 85.7% (inactive).

`Cn1nc(C(F)(F)F)c(-c2cc(C(F)(F)F)cc(C(F)(F)F)c2)c1-c1ccc(OCc2ccc(Cl)cc2)cc1O`: the growth was -5% (active).

In the case of `O=C(CSc1nc2ccccc2c(=O)n1CCc1ccccc1)Nc1ccc(S(=O)(=O)Nc2ccc(Cl)nn2)cc1`, the growth is 103% (inactive).

As to `C/C=C/C(=O)OCCCCCCCCCCCC`, the growth is 96.9% (inactive).

As for `C#CCNC(=O)CC[C@]1(C)[C@H]2CC[C@@H]3[C@@H]([C@@](C)(O)CCC=C(C)C)CC[C@@]3(C)[C@]2(C)CC[C@H]1C(=C)C`, the growth is 48.5% [100 µM] (inactive).

In the case of `CC1=NN(c2ccccc2)C(=O)C1C(=O)c1ccccc1` (configuration not stated), the growth is 83.4% (inactive).

`COc1cc2c(c(OC)c1O)C(=O)C(OC)C(c1ccc(O)c(O)c1)O2` (configuration not stated): the growth was 7.99% (active).

Turning to `CN(C)CCCNC1=C(Cl)C(=O)c2ccccc2C1=O`, the growth was -8.11% (active) and -54.1% (active).

In the case of `COc1ccccc1NS(=O)(=O)c1cccc(C(=O)Nc2ccc(Br)cc2)c1`, the growth is 3.03% (active).

Take `COc1cc2nc(-c3ccc(C(F)(F)F)cc3)cc(OCCCN3CCCC3)c2cc1OC`: the growth was 43.8% (inactive).

Consider `COc1ccc(Cn2cc3c(c2-c2cc(OC)c(OC)c(OC)c2)CCc2c(CO)noc2-3)cc1`, for which the growth was -17.8% (active).

With `O=c1oc2ccc(Br)cc2c(=O)n1-c1ccc(F)cc1F`, the growth is -2.96% (active).

For `CCOC(=O)C(C(=O)OCC)C1CCCCC1`, the growth is 105% (inactive).

Turning to `CCNC(=O)Oc1ccc(/C(=C(\C)c2ccc(Cl)cc2)c2ccc(OCCN(CC)CC)cc2)cc1`, the growth was 67.5% (inactive).

As for `Cc1cc(=O)c2cc3nc(-c4cccnc4)oc3c(Br)c2o1`, the growth was 96.4% (inactive).

With `CCC(C)[C@@H]1NC(=O)[C@@H]2CCCN2C(=O)[C@H](Cc2ccccc2)NC(=O)[C@@H]2CCCN2C(=O)[C@H](Cc2ccccc2)NC(=O)[C@@H]2CCCN2C(=O)[C@H](Cc2ccccc2)NC1=O` (some centres not stated), the growth is 116% (inactive).

Turning to `CCCCC[C@H](O)C/C=C1/C(=O)C=C[C@@H]1C/C=C\CCCC(=O)O`, the growth was 67.4% (inactive).

In the case of `CCC12OC(COc3ccccc3)CN1CCN2c1ccccc1` (configuration not stated), the growth is 97.4% [100 µM] (inactive).

With `Nc1cc(N)ncn1`, the growth was 101% (inactive).

With `O=C(O)c1ccc(S(=O)(=O)O)cc1`, the growth was 103% (inactive).

As for `COc1cc(OC)cc(-c2cc(-c3c[nH]c4ccccc34)nc(-c3c[nH]c4ccccc34)c2C#N)c1`, the growth is 92.2% (inactive).

As to `CCN1CCN(Cc2cn(CC(=O)Nc3ccc4c(ccn4Cc4ccccc4)c3)nn2)CC1`, the growth was 97.2% (inactive).

On to `C#Cc1cccc(Oc2ccc(NC(=O)CCl)cc2)c1`, for which the growth is -7.9% [8.25 µM] (active).

`COc1ccc2c(c1)C(C)Cc1c(ncnc1-n1cnc3cc(C)ccc31)N2C` (configuration not stated): the growth was 7.23% (active).

For `CCOC(=O)c1[nH]cc2c1CCc1sc(Nc3ccccn3)nc1-2`, the growth is 46.9% (inactive).
